In PubChem BioAssay (NCI):
Compounds without any hit were thinned out: in the full panel of roughly 83,000, 20% have a hit.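 Results are percent growth after 48 hours of single-concentration exposure. 100 means growth as in untreated cells, lower positive values show inhibition; negative values down to -100 show cell death.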 Active and inactive are the calls of the source. Rule for the calls: active = growth percent below 10; inactive = the rest.

How the values were obtained:
Assay in all cases: NCI-60 one-dose screen, 48 h (100 = growth as untreated, 0 = no growth, -100 = all killed)
SK-MEL-2 melanoma = settings: 10 µM
EKVX NSCLC = settings: 10 µM
SN12C renal = settings: 10 µM
UO-31 renal = settings: 10 µM
TK-10 renal = test system: TK-10 renal
ACHN renal = settings: 10 µM
CAKI-1 renal = settings: 10 µM
A498 renal = settings: 10 µM
CCRF-CEM leukemia = settings: 10 µM
MOLT-4 leukemia = settings: 10 µM

Measured: growth

FC(F)(F)c1ccc2c(c1)N(CCCN1CCN(C3CC3)CC1)c1ccccc1S2
inactive: SK-MEL-2 melanoma 90.4% | EKVX NSCLC 86.8% | SN12C renal 47.7% | UO-31 renal 17.6% | TK-10 renal; 10 µM unless noted 80% | ACHN renal 78.1% | CAKI-1 renal 17.3% | CCRF-CEM leukemia 26.5% | MOLT-4 leukemia 34%
active: A498 renal 9.76%

COC(=O)c1ccccc1Br
inactive: SK-MEL-2 melanoma 114% | EKVX NSCLC 81.4% | SN12C renal 92.4% | UO-31 renal 96.4% | TK-10 renal; 10 µM unless noted 103% | ACHN renal 105% | CAKI-1 renal 102% | A498 renal 104% | CCRF-CEM leukemia 109% | MOLT-4 leukemia 94.6%

O=C(c1ccc(Cl)cc1)c1ccccc1Cl
inactive: SK-MEL-2 melanoma 103% | EKVX NSCLC 96.9% | SN12C renal 94.7% | UO-31 renal 72.2% | TK-10 renal; 10 µM unless noted 90.9% | ACHN renal 95% | CAKI-1 renal 88% | A498 renal 126% | CCRF-CEM leukemia 90.5% | MOLT-4 leukemia 87.1%

Oc1ccc(N=Nc2ccc(Br)cc2)c(O)c1
active: SK-MEL-2 melanoma -5.42% | CAKI-1 renal 3.01% | CCRF-CEM leukemia -20%
inactive: EKVX NSCLC 47.4% | SN12C renal 54.1% | UO-31 renal 30.3% | TK-10 renal; 10 µM unless noted 39.2% | ACHN renal 49.8% | A498 renal 23.5% | MOLT-4 leukemia 21.2%

COc1ccc(Oc2c(I)cc(CC(NC(C)=O)C(=O)O)cc2I)cc1 (stereo not drawn)
inactive: SK-MEL-2 melanoma 102% | EKVX NSCLC 67.9% | SN12C renal 83.8% | UO-31 renal 71.7% | TK-10 renal; 10 µM unless noted 113% | ACHN renal 97.6% | CAKI-1 renal 57.4% | A498 renal 79.7% | CCRF-CEM leukemia 78.4% | MOLT-4 leukemia 60.9%

CC1(C)N=C(N)N=C(N)N1c1cccc(Br)c1
inactive: SK-MEL-2 melanoma 65.3% | EKVX NSCLC 45.1% | SN12C renal 37.3% | UO-31 renal 50.2% | TK-10 renal; 10 µM unless noted 51.7% | ACHN renal 30.2% | CAKI-1 renal 70% | A498 renal 104% | CCRF-CEM leukemia 36.1% | MOLT-4 leukemia 41.4%

O=C(CC(=O)c1ccccc1O)c1ccccc1
inactive: SK-MEL-2 melanoma 131% | EKVX NSCLC 76.8% | SN12C renal 85.7% | UO-31 renal 87.3% | TK-10 renal; 10 µM unless noted 87.8% | ACHN renal 99% | CAKI-1 renal 92.2% | A498 renal 98.6%

O=C(O)C(Cc1ccccc1)C(=O)O
inactive: SK-MEL-2 melanoma 111% | EKVX NSCLC 106% | SN12C renal 103% | UO-31 renal 91.6% | TK-10 renal; 10 µM unless noted 105% | ACHN renal 111% | CAKI-1 renal 102% | A498 renal 89.1% | CCRF-CEM leukemia 97.9% | MOLT-4 leukemia 116%

CN(C)CCN(Cc1ccccc1)c1ccccc1
inactive: SK-MEL-2 melanoma 124% | EKVX NSCLC 110% | SN12C renal 97.5% | UO-31 renal 107% | TK-10 renal; 10 µM unless noted 110% | ACHN renal 110% | CAKI-1 renal 77.2% | A498 renal 99% | CCRF-CEM leukemia 123% | MOLT-4 leukemia 90.5%

S=C1CCCCCN1
inactive: SK-MEL-2 melanoma 105% | EKVX NSCLC 98.1% | SN12C renal 100% | UO-31 renal 82.5% | TK-10 renal; 10 µM unless noted 109% | ACHN renal 99.1% | CAKI-1 renal 93.9% | A498 renal 101% | CCRF-CEM leukemia 107% | MOLT-4 leukemia 111%

COc1cc2cc(OC(C)=O)c3cc4c(cc3c2c(OC)c1OC)OCO4
inactive: SK-MEL-2 melanoma 109% | EKVX NSCLC 95% | SN12C renal 101% | UO-31 renal 89% | TK-10 renal; 10 µM unless noted 101% | ACHN renal 101% | CAKI-1 renal 99% | A498 renal 92.5% | MOLT-4 leukemia 96.6%
active: CCRF-CEM leukemia 2.13%

CN(C)c1ccc(C(c2ccc(O)cc2)c2ccc(N(C)C)cc2)cc1
inactive: SK-MEL-2 melanoma 101% | EKVX NSCLC 91.3% | SN12C renal 92% | UO-31 renal 81.2% | TK-10 renal; 10 µM unless noted 117% | ACHN renal 103% | CAKI-1 renal 93.7% | A498 renal 85.8% | CCRF-CEM leukemia 96.3% | MOLT-4 leukemia 86.4%

CC(=O)OCC1CCCO1 (stereo not drawn)
inactive: SK-MEL-2 melanoma 106% | EKVX NSCLC 96% | SN12C renal 103% | UO-31 renal 92.2% | TK-10 renal; 10 µM unless noted 94.9% | ACHN renal 106% | CAKI-1 renal 101% | A498 renal 101% | CCRF-CEM leukemia 107% | MOLT-4 leukemia 97.6%

O=C(NC1CCCCC1)OCc1c(COC(=O)NC2CCCCC2)c(-c2ccc(Cl)c(Cl)c2)n2c1CCC2
active: SK-MEL-2 melanoma -9.91% | UO-31 renal -13.6% | ACHN renal 5.4% | CAKI-1 renal 8.84% | A498 renal -67.7%
inactive: EKVX NSCLC 60.5% | SN12C renal 22.3% | TK-10 renal; 10 µM unless noted 35.2% | CCRF-CEM leukemia 32.9%

C=C1CC/C=C(\C)C(=O)C[C@@H]2[C@@H]1CC2(C)C
active: TK-10 renal; 100 µM -73.6%
inactive: SK-MEL-2 melanoma 102% | EKVX NSCLC 104% | SN12C renal 114% | UO-31 renal 88.3% | TK-10 renal; 10 µM 123% | ACHN renal 102% | A498 renal 85% | CCRF-CEM leukemia 69.3% | MOLT-4 leukemia 93.5%

O=S(=O)(O)c1ccc(Cl)c(Cl)c1
inactive: SK-MEL-2 melanoma 103% | EKVX NSCLC 91.4% | SN12C renal 97.9% | UO-31 renal 79.4% | TK-10 renal; 10 µM unless noted 100% | ACHN renal 97.3% | CAKI-1 renal 84.8% | A498 renal 99.4% | CCRF-CEM leukemia 103% | MOLT-4 leukemia 109%

C1CNC(C2=NCCN2)=N1
inactive: SK-MEL-2 melanoma 116% | EKVX NSCLC 103% | SN12C renal 102% | UO-31 renal 90.2% | TK-10 renal; 10 µM unless noted 103% | ACHN renal 109% | CAKI-1 renal 99.2% | A498 renal 108% | CCRF-CEM leukemia 109% | MOLT-4 leukemia 96.4%

C#CC(C)(O)c1ccc(Cl)cc1 (stereo not drawn)
inactive: SK-MEL-2 melanoma 106% | EKVX NSCLC 98.6% | SN12C renal 113% | UO-31 renal 99.4% | TK-10 renal; 10 µM unless noted 106% | ACHN renal 110% | CAKI-1 renal 103% | A498 renal 98% | CCRF-CEM leukemia 103% | MOLT-4 leukemia 107%

CN(C)C(=O)Oc1cccc([N+](C)(C)C)c1
inactive: SK-MEL-2 melanoma 124% | EKVX NSCLC 93.1% | SN12C renal 97.8% | UO-31 renal 98.6% | TK-10 renal; 10 µM unless noted 125% | ACHN renal 97.9% | CAKI-1 renal 89.9% | A498 renal 95.5% | CCRF-CEM leukemia 113% | MOLT-4 leukemia 102%

CCOC(=O)/C(=C/c1ccc(OC)cc1)N(CC)CC
inactive: SK-MEL-2 melanoma 103% | EKVX NSCLC 106% | SN12C renal 102% | UO-31 renal 92.9% | TK-10 renal; 10 µM unless noted 107% | ACHN renal 113% | CAKI-1 renal 103% | A498 renal 109% | CCRF-CEM leukemia 100% | MOLT-4 leukemia 99%

Cc1cc(C)c(CC(=O)O)c(C)c1
inactive: SK-MEL-2 melanoma 100% | EKVX NSCLC 98.3% | SN12C renal 113% | UO-31 renal 94.3% | TK-10 renal; 10 µM unless noted 106% | ACHN renal 102% | CAKI-1 renal 93.3% | A498 renal 84.4% | CCRF-CEM leukemia 103% | MOLT-4 leukemia 98.5%

Cc1nc2ccccc2c2nnc(SCC(=O)N(Cc3ccccc3)c3ccccc3)n12
inactive: SK-MEL-2 melanoma 51.2% | EKVX NSCLC 76.6% | SN12C renal 100% | UO-31 renal 89% | TK-10 renal; 10 µM unless noted 189% | ACHN renal 92.8% | CAKI-1 renal 71.3% | CCRF-CEM leukemia 85.4% | MOLT-4 leukemia 93.1%
active: A498 renal -16.6%

CC(C)=NNc1ccc([N+](=O)[O-])cc1[N+](=O)[O-]
inactive: SK-MEL-2 melanoma 113% | EKVX NSCLC 74% | SN12C renal 84.4% | UO-31 renal 61.3% | TK-10 renal; 10 µM unless noted 96.9% | ACHN renal 64.8% | CAKI-1 renal 53.9% | A498 renal 74.5% | CCRF-CEM leukemia 42.2%

CCOC(=O)/C(C#N)=C/c1cccc(C)c1
inactive: SK-MEL-2 melanoma 106% | EKVX NSCLC 98.9% | SN12C renal 103% | UO-31 renal 88.9% | TK-10 renal; 10 µM unless noted 98% | ACHN renal 98.9% | CAKI-1 renal 69.5% | A498 renal 101%

S=C(Nc1ccccc1)N1CCCCC1
inactive: SK-MEL-2 melanoma 98% | EKVX NSCLC 105% | SN12C renal 102% | UO-31 renal 88.4% | TK-10 renal; 10 µM unless noted 109% | ACHN renal 94.5% | CAKI-1 renal 94.6% | A498 renal 77.6% | CCRF-CEM leukemia 102% | MOLT-4 leukemia 98%

O=C(CCNNC(=O)c1ccncc1)NCc1ccccc1
inactive: SK-MEL-2 melanoma 94.3% | EKVX NSCLC 106% | SN12C renal 97.1% | UO-31 renal 91.3% | TK-10 renal; 10 µM unless noted 133% | ACHN renal 93% | CAKI-1 renal 109% | A498 renal 110% | MOLT-4 leukemia 99%
active: CCRF-CEM leukemia 5.43%

O=C1OC[C@H]2[C@H](c3ccc(O)c(O)c3)c3cc(O)c(O)cc3C[C@H]12
inactive: SK-MEL-2 melanoma 26.4% | EKVX NSCLC 152% | SN12C renal 110% | UO-31 renal 47.2% | TK-10 renal; 10 µM unless noted 118% | ACHN renal 112% | CAKI-1 renal 136% | A498 renal 134% | CCRF-CEM leukemia 205% | MOLT-4 leukemia 281%

COc1ccc(C(O)c2ccccc2)cc1 (stereo not drawn)
inactive: SK-MEL-2 melanoma 112% | EKVX NSCLC 101% | SN12C renal 104% | UO-31 renal 81.9% | TK-10 renal; 10 µM unless noted 101% | ACHN renal 106% | CAKI-1 renal 100% | A498 renal 102% | CCRF-CEM leukemia 106% | MOLT-4 leukemia 94.1%

CC(C)COC(=O)COC(=O)OCCOCCOC(=O)OCC(=O)OCC(C)C
inactive: SK-MEL-2 melanoma 94.2% | EKVX NSCLC 119% | SN12C renal 97.9% | UO-31 renal 89.8% | TK-10 renal; 10 µM unless noted 91.9% | ACHN renal 95.7% | CAKI-1 renal 116% | A498 renal 99.9% | CCRF-CEM leukemia 106%

CC(C)CCOC(=O)c1ccccc1
inactive: SK-MEL-2 melanoma 106% | EKVX NSCLC 110% | SN12C renal 102% | UO-31 renal 92% | TK-10 renal; 10 µM unless noted 101% | ACHN renal 111% | CAKI-1 renal 97.1% | A498 renal 97.7% | CCRF-CEM leukemia 109% | MOLT-4 leukemia 98.7%

COc1cc(OC)c2ccc(=O)oc2c1
inactive: SK-MEL-2 melanoma 104% | EKVX NSCLC 95.2% | SN12C renal 97% | UO-31 renal 94.9% | TK-10 renal; 10 µM unless noted 101% | ACHN renal 104% | CAKI-1 renal 113% | A498 renal 101% | CCRF-CEM leukemia 106% | MOLT-4 leukemia 115%
